Assay [1] in a line: NCI Yeast Anticancer Drug Screen. Data for the rad50 strain (AID 155).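 Further: 0% = growth of vehicle-only cultures of the same strain.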 Conditions: S. cerevisiae rad50 strain growth inhibition, stronger effect = higher value. A digest of the protocol: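 Inhibition values express reduced yeast growth in compound-treated cultures relative to vehicle-treated controls.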
Assay [2] in a line: NCI Yeast Anticancer Drug Screen. Data for the mec2-1 strain (AID 157). Conditions: S. cerevisiae mec2-1 strain, stronger effect = higher value. A digest of the protocol: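 Compounds were applied to mec2-1 yeast cells. Their growth was then compared with that of vehicle-treated cultures to give growth inhibition.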
The nature of assay [3]: NCI Yeast Anticancer Drug Screen. Data for the sgs1 mgt1 strain (AID 161).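 Further: 0% = growth of cultures given vehicle only.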 Conditions: S. cerevisiae sgs1 mgt1 strain, stronger effect = higher value. The gist of the method: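 Yeast cells carrying a defined DNA-repair defect were exposed to test compounds. Growth inhibition was measured relative to vehicle-treated controls.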
Assay [4] can be described thus: NCI Yeast Anticancer Drug Screen. Data for the cln2 rad14 strain (AID 165).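 Further: 0% = growth equal to vehicle treated cultures.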 Particulars: S. cerevisiae cln2 rad14 strain, stronger effect = higher value. A digest of the protocol:
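Strain: cln2 rad14 yeast, altered in cell cycle control and DNA damage repair. Read-out: growth inhibition vs vehicle.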

Assay [5] can be described thus: NCI Yeast Anticancer Drug Screen. Data for the bub3 strain (AID 167). Particulars: S. cerevisiae bub3 mutant strain, stronger effect = higher value. A digest of the protocol: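 Steps: expose the mutant yeast strain to compound; grow alongside vehicle-treated cultures; measure growth; express inhibition against the vehicle cultures.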
The nature of assay [6]: NCI Yeast Anticancer Drug Screen. Data for the mlh1 rad18 strain (AID 175). Particulars: S. cerevisiae mlh1 rad18 strain growth inhibition, stronger effect = higher value. A digest of the protocol:
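A repair-deficient yeast strain is exposed to test compound, and growth is scored relative to vehicle-treated controls.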

Where [7] appears, read: at 5.0 µM (retest, dose inferred, filed as 0.5).
[8] abbreviates: at 50.0 µM (retest, dose inferred, filed as 5.0).

This is part of a sample that, as a whole, favours compounds with a hit. Of some 79,000 tested, about 15% had one in any assay. A number with no mark means an inactive call. Activity calls are given as the source filed them. No stated cut-off is given here; in the data, active means growth inhibition above about 70%; inactive means the rest.

As for `O=C(CCN1CCCCC1)/C(=C\c1ccc(Cl)cc1)c1ccccc1`, the growth inhibition in assay [1] (setting [7]) was 5%; in assay [1] (setting [8]), 95% (active); in assay [1] (at 50.0 µM) it was 99% (active); in assay [2] (setting [7]), 7%; in assay [2] (setting [8]), 99% (active); in assay [2] (at 50.0 µM), 99.4% (active). In addition, the growth inhibition in assay [3] (setting [7]) is 37%; in assay [3] (setting [8]) it was 100% (active); in assay [3] (at 50.0 µM), 99.3% (active); in assay [4] (setting [7]), 14%; in assay [4] (setting [8]), 91% (active); in assay [4] (at 50.0 µM), 99.1% (active). Also, the growth inhibition in assay [5] (setting [7]) is 20%; in assay [5] (setting [8]), 98% (active); in assay [5] (at 50.0 µM), 99% (active); in assay [6] (setting [7]) it was 16%; in assay [6] (setting [8]) it was 99% (active); in assay [6] (at 50.0 µM), 99.2% (active).

In the case of `O=C(Nc1ccccc1)c1ccc(Cl)cc1Cl`, the growth inhibition is -15% in assay [1] (setting [7]); -21% in assay [1] (setting [8]); 1.35% in assay [1] (at 50.0 µM); -9% in assay [2] (setting [7]); -4% in assay [2] (setting [8]); 1.85% in assay [2] (at 50.0 µM). The growth inhibition in assay [3] (setting [7]) was -2%; in assay [3] (setting [8]), 7%; in assay [3] (at 50.0 µM), -3.15%; in assay [4] (setting [7]) it was 31%; in assay [4] (setting [8]), -50%; in assay [4] (at 50.0 µM), -7.95%. The growth inhibition in assay [5] (setting [7]) was 4%; in assay [5] (setting [8]) it was -34%; in assay [5] (at 50.0 µM), 8.75%; in assay [6] (setting [7]), -6%; in assay [6] (setting [8]), -8%; in assay [6] (at 50.0 µM), 8.05%.

`CCN(CC)c1ccc(N=Nc2ccc(-c3nc4cccn(C)c-4n3)cc2)cc1`: the growth inhibition was 8% in assay [1] (setting [7]); 8% in assay [1] (setting [8]); 80.2% (active) in assay [1] (at 50.0 µM); -5% in assay [2] (setting [7]); -5% in assay [2] (setting [8]); 79.2% (active) in assay [2] (at 50.0 µM). Further, the growth inhibition was -13% in assay [3] (setting [7]); -13% in assay [3] (setting [8]); 76.7% (active) in assay [3] (at 50.0 µM); -2% in assay [4] (setting [7]); -2% in assay [4] (setting [8]); 80.2% (active) in assay [4] (at 50.0 µM). The growth inhibition in assay [5] (setting [7]) is 9%; in assay [5] (setting [8]) it was 9%; in assay [5] (at 50.0 µM), 84.3% (active); in assay [6] (setting [7]) it was -4%; in assay [6] (setting [8]) it was -4%; in assay [6] (at 50.0 µM), 82% (active).

For `O=C1c2ccccc2C(=O)c2sccc21`, the growth inhibition was -97% in assay [1] (setting [7]); 91% (active) in assay [1] (setting [8]); 95.8% (active) in assay [1] (at 50.0 µM); -36% in assay [2] (setting [7]); 51% in assay [2] (setting [8]); 84.8% (active) in assay [2] (at 50.0 µM). Moreover, the growth inhibition is -43% in assay [3] (setting [7]); 62% in assay [3] (setting [8]); 93.8% (active) in assay [3] (at 50.0 µM); -56% in assay [4] (setting [7]); 32% in assay [4] (setting [8]); 56.3% in assay [4] (at 50.0 µM). In addition, the growth inhibition in assay [5] (setting [7]) was -36%; in assay [5] (setting [8]) it was 90% (active); in assay [5] (at 50.0 µM), 90.5% (active); in assay [6] (setting [7]), -75%; in assay [6] (setting [8]), 92% (active); in assay [6] (at 50.0 µM), 93.9% (active).

For the molecule `CSc1nc(NN)cc(-c2ccccc2)n1`, the growth inhibition in assay [1] (setting [7]) was 0%; in assay [1] (setting [8]) it was 23%; in assay [1] (at 50.0 µM) it was 12.5%; in assay [2] (setting [7]), 24%; in assay [2] (setting [8]), 19%; in assay [2] (at 50.0 µM), 50.3%. Moreover, the growth inhibition in assay [3] (setting [7]) was 0%; in assay [3] (setting [8]) it was 57%; in assay [3] (at 50.0 µM), 56.7%; in assay [4] (setting [7]), 2%; in assay [4] (setting [8]), -2%; in assay [4] (at 50.0 µM) it was 3.1%. Moreover, the growth inhibition in assay [5] (setting [7]) was -3%; in assay [5] (setting [8]), 68%; in assay [5] (at 50.0 µM) it was 81.2% (active); in assay [6] (setting [7]), -1%; in assay [6] (setting [8]), 54%; in assay [6] (at 50.0 µM), 79.3% (active).

Turning to `CCOC(=S)SCc1nc2ccccc2[nH]1`, the growth inhibition is 9% in assay [1] (setting [7]); 51% in assay [1] (setting [8]); 87% (active) in assay [1] (at 50.0 µM); 3% in assay [2] (setting [7]); 96% (active) in assay [2] (setting [8]); 80.7% (active) in assay [2] (at 50.0 µM). Besides, the growth inhibition was 7% in assay [3] (setting [7]); 15% in assay [3] (setting [8]); 82.6% (active) in assay [3] (at 50.0 µM); 10% in assay [4] (setting [7]); 83% (active) in assay [4] (setting [8]); 69% in assay [4] (at 50.0 µM). The growth inhibition was 5% in assay [5] (setting [7]); 86% (active) in assay [5] (setting [8]); 76.8% (active) in assay [5] (at 50.0 µM); 3% in assay [6] (setting [7]); 93% (active) in assay [6] (setting [8]); 89.2% (active) in assay [6] (at 50.0 µM).

For `O=C(O)CCSCc1cc(C(=O)Nc2ccc(/C=C/c3ccc(NC(=O)c4cc(CSCCC(=O)O)c5cccnc5c4O)cc3S(=O)(=O)O)c(S(=O)(=O)O)c2)c(O)c2ncccc12`, the growth inhibition is 48% in assay [1] (setting [7]); 53% in assay [1] (setting [8]); 74% (active) in assay [1] (at 50.0 µM); 37% in assay [2] (setting [7]); 89% (active) in assay [2] (setting [8]); 61.6% in assay [2] (at 50.0 µM). For the same molecule, the growth inhibition in assay [3] (setting [7]) was 58%; in assay [3] (setting [8]), 53%; in assay [3] (at 50.0 µM), 79.1% (active); in assay [4] (setting [7]), 22%; in assay [4] (setting [8]), 74% (active); in assay [4] (at 50.0 µM), 45.5%. Besides, the growth inhibition in assay [5] (setting [7]) was 59%; in assay [5] (setting [8]), 96% (active); in assay [5] (at 50.0 µM), 78.4% (active); in assay [6] (setting [7]) it was 52%; in assay [6] (setting [8]), 92% (active); in assay [6] (at 50.0 µM), 79.5% (active).

As to `C/C(=C\c1ccccc1)c1ccncc1`, the growth inhibition in assay [1] (setting [7]) was -17%; in assay [1] (setting [8]), 48%; in assay [1] (at 50.0 µM), 64.7%; in assay [2] (setting [7]) it was 14%; in assay [2] (setting [8]), 12%; in assay [2] (at 50.0 µM), 44.2%. For the same molecule, the growth inhibition in assay [3] (setting [7]) is -8%; in assay [3] (setting [8]), 51%; in assay [3] (at 50.0 µM) it was 65.6%; in assay [4] (setting [7]), -8%; in assay [4] (setting [8]) it was 21%; in assay [4] (at 50.0 µM), 35.9%. For the same molecule, the growth inhibition is -9% in assay [5] (setting [7]); 48% in assay [5] (setting [8]); 45.8% in assay [5] (at 50.0 µM); -11% in assay [6] (setting [7]); 24% in assay [6] (setting [8]); 54.9% in assay [6] (at 50.0 µM).

For the molecule `N#CC1=CN=C2C=CC=C3N=C(C(Cl)(Cl)Cl)N=C1N32`, the growth inhibition in assay [1] (setting [7]) was 19%; in assay [1] (setting [8]), 93% (active); in assay [1] (at 50.0 µM) it was 49.9%; in assay [2] (setting [7]), 7%; in assay [2] (setting [8]) it was 97% (active); in assay [2] (at 50.0 µM), 39.3%. The growth inhibition is 28% in assay [3] (setting [7]); 97% (active) in assay [3] (setting [8]); 87.2% (active) in assay [3] (at 50.0 µM); 2% in assay [4] (setting [7]); 91% (active) in assay [4] (setting [8]); 14.8% in assay [4] (at 50.0 µM). Also, the growth inhibition was -1% in assay [5] (setting [7]); 89% (active) in assay [5] (setting [8]); 20.3% in assay [5] (at 50.0 µM); 25% in assay [6] (setting [7]); 95% (active) in assay [6] (setting [8]); 76.8% (active) in assay [6] (at 50.0 µM).

For the origin of these results see PubChem BioAssay (NCI).
